From the supplement of paper PMC8975748 come the findings set out here.

Structures can show the parent of a compound that is named as a salt.

The subject of the experiment is Saccharomyces cerevisiae BY4741 SeMeCo community. As to the kind of experiment: z-score of subpopulation abundance vs DMSO median, subpopulation auxotrophic for LU; higher = larger share of this subpopulation than in DMSO controls. The settings on record: 10 µM; 24 h; SM minimal medium; subpopulation (auxotrophy): LU. The method, then: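 Fluorescent four-plasmid SeMeCo (self-establishing metabolically cooperating S. cerevisiae BY4741 community; plasmids pH-mRuby2, pL-mWasabi, pU-eCFP, pM-TagRFP657) was grown 24 h in minimal SM medium with each Selleck FDA-approved drug at 10 µM in 384-well plates. Cells were fixed and imaged by high-content confocal microscopy. For each auxotrophic subpopulation (and the prototroph), a z-score gives the deviation from the DMSO vehicle-control population median.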
On to `CCN(C)C(=O)Oc1cccc([C@H](C)N(C)C)c1` [Rivastigmine Tartrate], for which the “z-score of subpopulation abundance” value stood at 0.44.
To `COc1cc2c(cc1OC)C1CC(=O)C(CC(C)C)CN1CC2` (centres undefined) [Tetrabenazine (Xenazine)] belongs -0.11; to `C[CH2][Hg][S]c1ccccc1C(=O)[O-].[Na+]` [Thimerosal], 11.1.
To `O=C(O[C@H]1C[C@H]2CC[C@@H](C1)[N+]21CCCC1)C(O)(c1ccccc1)c1ccccc1` [Trospium chloride] belongs -0.24; to `CCN(C)C(=O)Oc1cccc([C@H](C)N(C)C)c1` [Rivastigmine], -1.09; to `COc1ccc2[nH]cc(CCN)c2c1` [5-Methoxytryptamine], 1.01.
To `CC(C)(O)C(Cl)(Cl)Cl` [Chlorobutanol] belongs 0.52.
Regarding `Oc1cccc2cccnc12` [8-Hydroxyquinoline], the “z-score of subpopulation abundance” value is -0.63.
Regarding `C[C@H]1O[C@H](O[C@H]2[C@H](O)[C@@H](O)[C@@H](O)[C@H](O)[C@@H]2O)[C@@H](N)C[C@@H]1NC(=N)C(=O)O` [Kasugamycin hydrochloride], the “z-score of subpopulation abundance” value is 0.49.
To `CCC1=C[C@H]2CN3CCc4c([nH]c5ccccc45)[C@](C(=O)OC)(C2)[C@H]13` [Catharanthine] belongs -0.64.
As to `CN1c2ccccc2C(NCCCCCCC(=O)O)c2ccc(Cl)cc2S1(=O)=O` (centres undefined) [Tianeptine sodium], the “z-score of subpopulation abundance” value was -0.24.
To `CN(C)[C@@H]1C(=O)C(C(N)=O)=C(O)[C@@]2(O)C(=O)C3=C(O)c4c(O)ccc(Cl)c4[C@@](C)(O)[C@H]3C[C@@H]12` [Chlortetracycline HCl] belongs -0.72.
To `N#Cc1nn(-c2c(Cl)cc(C(F)(F)F)cc2Cl)c(N)c1[S+]([O-])C(F)(F)F` (centres undefined) [Fipronil] belongs 0.06.
To `CC[C@H]1CN2CC[C@]3(C(=O)Nc4ccccc43)[C@@H]2C[C@@H]1/C(=C\OC)C(=O)OC` [Rhynchophylline] belongs 0.24.
As to `NCCc1c[nH]c2ccc(O)cc12` [Serotonin HCl], the “z-score of subpopulation abundance” value is -0.51.
To `CC(=O)OCC1=C(C(=O)O)N2C(=O)C(N)C2SC1` (centres undefined) [7-Aminocephalosporanic acid] belongs 0.09; to `O=[N+]([O-])C(Br)(CO)CO` [Bronopol], 0.26; to `CC(NC(C)(C)C)C(=O)c1cccc(Cl)c1` (centres undefined) [Amfebutamone (Bupropion) HCl], 0.12.
To `COc1ccc2c3c([nH]c2c1)C(C)=NCC3` [Harmaline] belongs -7.5; to `C=C(C)[C@H]1Cc2c(ccc3c2O[C@@H]2COc4cc(OC)c(OC)cc4[C@@H]2C3=O)O1` [Rotenone (Barbasco)], 0.18.
Regarding `CC(C)=CCOc1c2occc2cc2ccc(=O)oc12` [Imperatorin], the “z-score of subpopulation abundance” value is 0.92.
To `C=CCN1C[C@H](C(=O)N(CCCN(C)C)C(=O)NCC)C[C@@H]2c3cccc4[nH]cc(c34)C[C@H]21` [Cabergoline] belongs 1.61; to `CN1[C@@H]2C[C@@H](OC(=O)[C@H](CO)c3ccccc3)C[C@H]1[C@@H]1O[C@@H]12` [Scopolamine HBr trihydrate], -0.6; to `C[C@@H]1O[C@@H](O[C@H]2C[C@@H](O)[C@]3(CO)[C@H]4[C@H](O)C[C@]5(C)[C@@H](C6=CC(=O)OC6)CC[C@]5(O)[C@@H]4CC[C@]3(O)C2)[C@H](O)[C@H](O)[C@H]1O` [Ouabain], -0.53.
To `COc1ccc2c(c1)[C@]13CCCC[C@@H]1[C@H](C2)N(C)CC3` [Dextromethorphan hydrobromide hydrate] belongs 0.05; to `CC1(C)SC2C(N)C(=O)N2C1C(=O)O` (centres undefined) [6-Aminopenicillanic acid], 0.32.
In the case of `Cc1cc(C(C#N)c2ccc(Cl)cc2)c(Cl)cc1NC(=O)c1cc(I)cc(I)c1O` (centres undefined) [Closantel], the “z-score of subpopulation abundance” value is 0.89.
On to `COc1ccc(C(CN(C)C)C2(O)CCCCC2)cc1` (centres undefined) [Venlafaxine HCl], for which the “z-score of subpopulation abundance” value was -0.06.
To `CN[C@@H]1[C@@H](O)[C@@H](O[C@@H]2[C@@H](O)[C@H](O[C@H]3O[C@H]([C@@H](C)O)[C@@H](O)[C@H](O)[C@H]3N)[C@@H](N)C[C@H]2N)OC[C@]1(C)O` [Geneticin (G418 Sulfate)] belongs 0.61.
To `CN(C)[C@@H]1C(=O)C(C(N)=O)=C(O)[C@@]2(O)C(=O)C3=C(O)c4c(O)cccc4[C@@](C)(O)[C@H]3C[C@@H]12` [Tetracycline HCl] belongs -0.24.
To `NCC(O)c1ccc(O)cc1` (racemic) [(+,-)-Octopamine HCl] belongs -0.38; to `C[N+]1(C)[C@@H]2C[C@@H](OC(=O)[C@H](CO)c3ccccc3)C[C@H]1[C@@H]1O[C@@H]12` [Methscopolamine], 0.27; to `N[C@@H]1C[C@H]1c1ccccc1` [Tranylcypromine (2-PCPA) HCl], -0.31.
On to `CC[C@H]1[C@@H]2C[C@H]3[C@@H]4N(C)c5ccccc5[C@]45C[C@@H]([C@@H]2[C@H]5O)N3[C@@H]1O` [Ajmaline], for which the “z-score of subpopulation abundance” value was -0.26.
